Screens deposited in PubChem BioAssay by several laboratories.
Autophagy HCS: autophagy modulators in MEF cells, primary screen, imaging, high-content, MEF GFP-LC3; actives 0.98% (n = 190,000); MEF GFP-LC3 puncta imaging; test concentration mostly 10 µM; calls only at 10 µM (by protocol);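 active = percentage of spot-positive cells more than 3 SD above its plate mean, without a fluorescence outlier flag or 80% toxicity; inconclusive = no clear call, values can overlap the other calls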
Insulin prom inh: inhibitors of insulin promoter-driven GFP, primary screen, imaging, TRM-6 cells (human fetal islet line), eGFP reporter, cell count. reporter expression induced with tamoxifen. inhibition, % at 2 µM. actives 0.9% (n = 130,000). AID 1273, 2008;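 active = inhibition above the mean plus 3 SD, with well images judged a real hit on visual review, cut at about 60% in these data, passing the limit was not always enough; inconclusive = inhibition over the cutoff but images rejected on review; inactive = inhibition not above the cutoff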
L major viab: Leishmania major promastigote growth inhibition, primary screen | Leishmania major promastigotes, resazurin fluorescence viability | inhibition, % at 10 µM | actives 9% (n = 200,000) | AID 1063, 2008; in the data active = inhibition above about 50%;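 also: promastigotes grown with compound for 44 hours at 28 °C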
HCT116 PTEN-null: growth suppression of PTEN-null HCT116, primary screen, cell-based, CellTiter-Glo. HCT116 PTEN-null viability, 60 h; stronger effect = lower value. actives 1.2% (n = 140,000). viability, % at 10 µM. AID 827, 2007;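 active = viability at or below a set limit, 4 SD under the median of all tested compounds, cut at about 3.7% in these data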;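 also: PTEN knockout HCT116 line with beta catenin targeted HCT116 as companion control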
Ins promoter up: insulin promoter activators in MIN6 cells, imaging, high-content screening, mouse beta cells | actives 0.3% (n = 190,000) | MIN6 insulin promoter-GFP reporter; stronger effect = higher value | AID 1625, 2009 | z-score at 5 µM;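 active = z-score above 3 at 5 µM with at least 500 cells counted in the well; inconclusive = wells under 500 cells, flagged as cytotoxic or low count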
bCat KO growth: primary screen for growth suppressors in beta-catenin knockout HCT116 cells (colon tumor, human). viability, % at 10 µM. HCT116 beta-catenin knockout viability, CellTiter-Glo, 60 h; stronger effect = lower value. actives 1.5% (n = 140,000);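 active = viability at or under a set limit, the compound median less 4 SD, cut at about 6% in these data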
Each line names hits and unclear results; the compound was inactive in the other large screens. In the library only some 9.6% were active in any assay of this set; here they are far more common.

COc1cc([N+](=O)[O-])ccc1NC(=O)CCN1C(=O)C2C3CCC(C3)C2C1=O (configuration not stated)	L major viab 56
COc1ccc(N2CCN(C(=O)c3cc4c(s3)-c3ccccc3S(=O)(=O)C4)CC2)cc1	none (no result: Autophagy HCS, Insulin prom inh, L major viab, HCT116 PTEN-null, bCat KO growth)
COC(=O)c1ccccc1NC(=O)CSCC(=O)Nc1ccccc1OC	none
Cc1cccc(C)c1NC(=O)CN(C)C(=O)C(c1ccccc1)c1ccccc1	L major viab 86
CC(C)(C)c1ccc(OCC(=O)N/N=C/c2cc(Br)ccc2OC(=O)c2ccco2)cc1	L major viab 94, bCat KO growth 4.8 (no result: Insulin prom inh)
Cc1cccc(-n2cc(CN3CCN(Cc4nccn4C)CC3)c(-c3cccc(F)c3)n2)c1	L major viab 90 (no result: Insulin prom inh, HCT116 PTEN-null, bCat KO growth)
CCCC(c1nnnn1C1CCCC1)N1CCN(C(=O)c2ccco2)CC1 (configuration not stated)	none
N#C/C(=C\c1ccccc1[N+](=O)[O-])C(=O)NC1CCCCC1	L major viab 100 (no result: HCT116 PTEN-null, bCat KO growth)
O=C(Cn1cc2c(n1)CCCCC2)NC1CCN(Cc2ccccc2)CC1	L major viab 83 (no result: Insulin prom inh)
COc1cccc(-c2cc(C(=O)N3CCCc4ccccc43)no2)c1	none
CN(C)c1ccc(/C=C/c2cccc[n+]2[O-])cc1	none (no result: Autophagy HCS, Insulin prom inh, L major viab, HCT116 PTEN-null, bCat KO growth)
COc1cccc2sc(Nc3nc4ccc(NC(C)=O)cc4s3)nc12	L major viab 85
COc1ccc(Nc2nc3cc(C)ccc3cc2C#N)c(OC)c1	Autophagy HCS active (no result: HCT116 PTEN-null, bCat KO growth)
Nc1ccn(-c2ncc(C(F)(F)F)cc2Cl)c(=O)n1	none (no result: Insulin prom inh, HCT116 PTEN-null, bCat KO growth)
Cc1ccc(Cn2c([N+](=O)[O-])cnc2C)cc1	none
C/C=C(/C)C(=O)O[C@@H]1[C@H](OC(C)=O)c2c(ccc3ccc(=O)oc23)OC1(C)C	none
CCc1c(C)sc(NC(=O)CC#N)c1C#N	L major viab 66
CCc1ccc(S(=O)(=O)c2nnn3c2nc(NCCNC(C)=O)c2ccccc23)cc1	Insulin prom inh 83.3 (no result: HCT116 PTEN-null, bCat KO growth)
COc1cccc(N2CCN(c3ncnc4c3[nH]c3ccc(F)cc34)CC2C)c1 (configuration not stated)	Autophagy HCS active, L major viab 100, HCT116 PTEN-null 1.6, bCat KO growth 2.0
Clc1ccc(Cn2cc(Br)cn2)cc1Cl	none
Fc1ccc2[nH]c3c(N4CCN(C5CCCCC5)CC4)ncnc3c2c1	L major viab 84.8, Ins promoter up inconclusive
Cc1ccccc1NS(=O)(=O)c1ccc2c(c1)NC(=O)CO2	none (no result: Insulin prom inh, HCT116 PTEN-null, bCat KO growth)
CCCn1cc(NC(=O)c2cc3n(n2)C(C(F)(F)F)CC(c2ccccc2)N3)cn1 (configuration not stated)	none (no result: Ins promoter up)
O=C(CSc1ccc2ccccc2c1)Nc1ccc(S(=O)(=O)Nc2nccs2)cc1	L major viab 54
CC(C)CCn1cnc2c(cnn2-c2ccc(F)cc2)c1=O	none
COc1ccc(OC)c(CCNC(=O)Cn2sc3nc(C)cc(C)c3c2=O)c1	HCT116 PTEN-null 1.9, bCat KO growth 1.9 (no result: Insulin prom inh)
C=CCc1cc(Cl)ccc1OCCCNC(C)C	L major viab 100 (no result: Insulin prom inh, Ins promoter up)
COc1ccccc1OCC(=O)N/N=C/C=C/c1ccc([N+](=O)[O-])o1	L major viab 100, HCT116 PTEN-null 2.6, bCat KO growth 3.2 (no result: Ins promoter up)
CC(=O)Nc1ccc2nc(NC(=O)COc3ccccc3C)sc2c1	none (no result: HCT116 PTEN-null, Ins promoter up, bCat KO growth)
COC(=O)c1[nH]c2ccccc2c1NC(=O)CN1CCN(C(=O)c2ccco2)CC1	Insulin prom inh 90.9
Cn1nc(-c2ccc(N3CCN(CCO)CC3)c([N+](=O)[O-])c2)c2ccccc2c1=O	L major viab 99 (no result: HCT116 PTEN-null, bCat KO growth)
CCOc1ccccc1-c1cc(C(=O)N/N=C/c2ccc(O)c(OC)c2)c2ccccc2n1	L major viab 58
COc1cc(/C=N/NC(=O)COc2ccccc2[N+](=O)[O-])ccc1OC(=O)c1ccco1	L major viab 57
COCCn1c(=S)[nH]c2cc(C(=O)NCCCN3CCOCC3)ccc2c1=O	none (no result: Ins promoter up)
O=C1C=C(Nc2ccccc2O)c2ccccc2C1=O	L major viab 100, HCT116 PTEN-null 1.8, bCat KO growth 2.3 (no result: Ins promoter up)
O=C(Nc1nccs1)c1cc(-c2ccco2)nc2ccccc12	none
COc1ccc(OCC(=O)N(C)Cc2ccccc2)cc1	Autophagy HCS active (no result: Insulin prom inh)
CCOc1c(Cl)cnn(-c2ccc(C)cc2)c1=O	none (no result: Ins promoter up)
O=C(Nc1ccc(Cl)cc1)N1CCN(c2ccccc2)CC1	none
COc1cccc(-c2cc(C(F)(F)F)nc(-n3cncn3)n2)c1	none (no result: Insulin prom inh)
CC(C)OC(=O)/C(=C\c1cccc2ccccc12)NC(=O)c1ccccc1	L major viab 91
Cc1ccc2nc(CSc3nnc4ccccn34)cc(=O)n2c1	none (no result: HCT116 PTEN-null, bCat KO growth)
O=c1ccc(/C=C/c2ccccc2)nn1Cc1ccc(Cl)cc1Cl	none (no result: Insulin prom inh)
O=C(O)c1cccc(NC(=S)N/N=C/c2ccccc2OCc2ccc(Br)cc2)c1	none (no result: HCT116 PTEN-null, bCat KO growth)
Cc1c(Cl)c([N+](=O)[O-])nn1CCCC(=O)N1CCN(c2ccccc2)CC1	none (no result: Insulin prom inh)
CCC(c1nc2ccccc2c(=O)n1CCCn1ccnc1)N1C(=O)c2ccccc2C1=O (configuration not stated)	none
CCn1ccnc1CN(C)Cc1cn(-c2cc(C)ccc2C)nc1-c1ccccc1	L major viab 93 (no result: Insulin prom inh, HCT116 PTEN-null, bCat KO growth)
Cc1cccc(-c2noc(CN(C(=O)/C=C/c3ccccc3Cl)C(C)C)n2)c1	none (no result: Ins promoter up)
CCOc1ccccc1C(=O)N1CCOCC1	none
CN1CCN(S(=O)(=O)CC2(C)C3CCC2(C)C(=O)C3Br)CC1 (configuration not stated)	none (no result: Autophagy HCS, Insulin prom inh, L major viab, HCT116 PTEN-null, bCat KO growth)
CCc1[nH]nc2c1C(c1ccc(Br)s1)C(C#N)=C(N)O2 (configuration not stated)	L major viab 100
O=C(CSc1ccncc1)Nc1ccc2ccccc2c1	L major viab 91 (no result: HCT116 PTEN-null, Ins promoter up, bCat KO growth)
CCCCOC(=O)/C(=C\c1ccc([N+](=O)[O-])o1)NC(=O)c1ccccc1	L major viab 83
O=C(COC(=O)c1nc(Cl)ccc1Cl)Nc1ccccc1OC(F)F	none (no result: Insulin prom inh, HCT116 PTEN-null, bCat KO growth)
Cc1ccc(-c2cc(C(=O)NCc3ccccn3)c3ccccc3n2)cc1C	L major viab 87.8, HCT116 PTEN-null 1.9, bCat KO growth 3.4
CC(NC(=O)Cn1ncc(Cl)c(Cl)c1=O)C12CC3CC(CC(C3)C1)C2 (configuration not stated)	L major viab 100, HCT116 PTEN-null 1.4, bCat KO growth 1.2 (no result: Ins promoter up)
COc1cccc(C(=O)NC2=NCCS2)c1	Insulin prom inh 75 (no result: Ins promoter up)
O=C(COc1ccccc1)NC1CCCCC1	none
Cc1sc(NC(=O)c2ccccc2)c(C(c2ccccn2)N2CCN(CCO)CC2)c1C (configuration not stated)	none
CCn1ccnc1CN(C)Cc1cn(-c2ccc(C)cc2)nc1-c1ccc(F)cc1	L major viab 100 (no result: HCT116 PTEN-null, Ins promoter up, bCat KO growth)
CCN(c1ccccc1)S(=O)(=O)c1ccc(Cl)c(C(=O)O)c1	none (no result: Insulin prom inh, HCT116 PTEN-null, Ins promoter up, bCat KO growth)
Cc1cc(NC(=O)CCCn2nc([N+](=O)[O-])c(Cl)c2C)no1	Autophagy HCS active (no result: HCT116 PTEN-null, bCat KO growth)
